Experimental findings from the supplement of paper PMC10849652 are described below.

Of roughly 8,800 targets only a part is listed; those with a hit were picked by preference. About 0.5% of all pairs of compound and target were hits.

UniProt Q15527, sequence (Q15527 whole entry, looked up): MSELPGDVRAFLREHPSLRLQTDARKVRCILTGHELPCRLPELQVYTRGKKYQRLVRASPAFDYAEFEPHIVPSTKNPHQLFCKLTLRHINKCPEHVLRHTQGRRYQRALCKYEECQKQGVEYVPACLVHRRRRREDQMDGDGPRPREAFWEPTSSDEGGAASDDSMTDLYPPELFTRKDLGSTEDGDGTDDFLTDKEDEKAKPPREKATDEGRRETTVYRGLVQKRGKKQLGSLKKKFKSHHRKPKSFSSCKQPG
UniProt O95149, sequence (O95149 whole entry, looked up): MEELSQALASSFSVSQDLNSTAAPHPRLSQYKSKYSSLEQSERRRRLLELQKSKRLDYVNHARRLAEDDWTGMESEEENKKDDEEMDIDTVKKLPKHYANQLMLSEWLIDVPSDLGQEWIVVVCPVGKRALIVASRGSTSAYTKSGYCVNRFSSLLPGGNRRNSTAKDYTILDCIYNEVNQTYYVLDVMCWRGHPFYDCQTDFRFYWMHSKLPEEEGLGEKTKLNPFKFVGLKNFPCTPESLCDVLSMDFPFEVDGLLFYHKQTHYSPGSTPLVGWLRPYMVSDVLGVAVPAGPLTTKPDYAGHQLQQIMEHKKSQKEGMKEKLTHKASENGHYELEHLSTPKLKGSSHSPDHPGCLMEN
UniProt Q13188, sequence (Q13188 whole entry, looked up): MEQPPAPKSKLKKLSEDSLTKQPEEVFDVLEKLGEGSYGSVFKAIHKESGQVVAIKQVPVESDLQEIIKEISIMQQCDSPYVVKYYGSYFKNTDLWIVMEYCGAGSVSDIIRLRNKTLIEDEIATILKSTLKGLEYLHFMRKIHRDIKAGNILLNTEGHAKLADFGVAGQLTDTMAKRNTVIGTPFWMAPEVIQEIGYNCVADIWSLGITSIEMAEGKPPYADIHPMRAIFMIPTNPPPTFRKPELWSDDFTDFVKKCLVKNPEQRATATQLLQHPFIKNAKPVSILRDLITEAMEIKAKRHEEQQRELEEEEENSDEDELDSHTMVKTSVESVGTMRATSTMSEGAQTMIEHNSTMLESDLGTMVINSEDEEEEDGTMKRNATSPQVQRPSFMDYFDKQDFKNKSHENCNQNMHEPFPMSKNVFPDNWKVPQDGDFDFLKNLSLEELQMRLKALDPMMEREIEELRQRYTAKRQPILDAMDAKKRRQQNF
UniProt Q9H7B4, sequence (Q9H7B4 whole entry, looked up): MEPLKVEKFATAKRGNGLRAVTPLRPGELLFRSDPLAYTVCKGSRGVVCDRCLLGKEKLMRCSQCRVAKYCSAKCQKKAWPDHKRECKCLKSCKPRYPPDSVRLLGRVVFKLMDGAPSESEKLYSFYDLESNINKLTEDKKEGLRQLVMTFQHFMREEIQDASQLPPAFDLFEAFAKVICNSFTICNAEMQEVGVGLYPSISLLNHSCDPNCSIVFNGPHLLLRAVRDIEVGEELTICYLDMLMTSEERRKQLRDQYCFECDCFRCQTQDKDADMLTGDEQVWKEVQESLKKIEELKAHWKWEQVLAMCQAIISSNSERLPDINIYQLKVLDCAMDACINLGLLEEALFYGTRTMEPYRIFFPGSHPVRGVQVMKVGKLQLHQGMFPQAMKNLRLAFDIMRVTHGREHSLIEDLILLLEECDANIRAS
UniProt P62316, sequence (P62316 whole entry, looked up): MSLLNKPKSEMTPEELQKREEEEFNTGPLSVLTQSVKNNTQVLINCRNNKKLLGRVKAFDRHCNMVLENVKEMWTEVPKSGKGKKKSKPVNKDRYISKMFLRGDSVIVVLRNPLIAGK
UniProt Q6NXT4, sequence (Q6NXT4 whole entry, looked up): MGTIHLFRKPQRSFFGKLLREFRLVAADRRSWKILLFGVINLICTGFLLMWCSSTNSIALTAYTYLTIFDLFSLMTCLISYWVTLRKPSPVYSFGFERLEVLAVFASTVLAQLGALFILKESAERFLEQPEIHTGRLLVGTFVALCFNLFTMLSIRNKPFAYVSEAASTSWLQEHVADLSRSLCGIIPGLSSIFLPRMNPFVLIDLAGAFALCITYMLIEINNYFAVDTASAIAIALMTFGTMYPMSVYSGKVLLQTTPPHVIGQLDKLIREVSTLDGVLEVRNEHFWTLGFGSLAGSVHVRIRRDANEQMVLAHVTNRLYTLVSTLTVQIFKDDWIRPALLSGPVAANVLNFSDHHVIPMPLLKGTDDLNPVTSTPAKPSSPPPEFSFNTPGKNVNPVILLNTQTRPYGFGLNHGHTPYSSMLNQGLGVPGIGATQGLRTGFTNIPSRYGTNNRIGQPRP
UniProt Q53T94, sequence (Q53T94 whole entry, looked up): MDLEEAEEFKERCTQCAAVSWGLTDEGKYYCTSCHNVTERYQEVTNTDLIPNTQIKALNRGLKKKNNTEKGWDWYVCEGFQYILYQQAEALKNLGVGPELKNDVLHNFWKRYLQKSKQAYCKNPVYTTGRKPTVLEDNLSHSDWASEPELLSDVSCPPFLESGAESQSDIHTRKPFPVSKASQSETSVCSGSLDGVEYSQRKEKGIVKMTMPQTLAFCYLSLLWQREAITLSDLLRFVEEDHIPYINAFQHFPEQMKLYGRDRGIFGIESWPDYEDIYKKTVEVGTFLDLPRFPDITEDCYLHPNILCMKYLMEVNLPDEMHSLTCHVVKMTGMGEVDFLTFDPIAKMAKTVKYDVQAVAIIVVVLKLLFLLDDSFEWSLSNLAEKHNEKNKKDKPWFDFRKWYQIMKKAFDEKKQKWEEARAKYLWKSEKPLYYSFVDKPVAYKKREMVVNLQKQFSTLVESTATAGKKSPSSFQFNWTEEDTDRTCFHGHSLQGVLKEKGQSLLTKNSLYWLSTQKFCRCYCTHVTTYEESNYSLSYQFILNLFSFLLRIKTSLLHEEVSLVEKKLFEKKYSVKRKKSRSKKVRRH
UniProt Q13395, sequence (Q13395 whole entry, looked up): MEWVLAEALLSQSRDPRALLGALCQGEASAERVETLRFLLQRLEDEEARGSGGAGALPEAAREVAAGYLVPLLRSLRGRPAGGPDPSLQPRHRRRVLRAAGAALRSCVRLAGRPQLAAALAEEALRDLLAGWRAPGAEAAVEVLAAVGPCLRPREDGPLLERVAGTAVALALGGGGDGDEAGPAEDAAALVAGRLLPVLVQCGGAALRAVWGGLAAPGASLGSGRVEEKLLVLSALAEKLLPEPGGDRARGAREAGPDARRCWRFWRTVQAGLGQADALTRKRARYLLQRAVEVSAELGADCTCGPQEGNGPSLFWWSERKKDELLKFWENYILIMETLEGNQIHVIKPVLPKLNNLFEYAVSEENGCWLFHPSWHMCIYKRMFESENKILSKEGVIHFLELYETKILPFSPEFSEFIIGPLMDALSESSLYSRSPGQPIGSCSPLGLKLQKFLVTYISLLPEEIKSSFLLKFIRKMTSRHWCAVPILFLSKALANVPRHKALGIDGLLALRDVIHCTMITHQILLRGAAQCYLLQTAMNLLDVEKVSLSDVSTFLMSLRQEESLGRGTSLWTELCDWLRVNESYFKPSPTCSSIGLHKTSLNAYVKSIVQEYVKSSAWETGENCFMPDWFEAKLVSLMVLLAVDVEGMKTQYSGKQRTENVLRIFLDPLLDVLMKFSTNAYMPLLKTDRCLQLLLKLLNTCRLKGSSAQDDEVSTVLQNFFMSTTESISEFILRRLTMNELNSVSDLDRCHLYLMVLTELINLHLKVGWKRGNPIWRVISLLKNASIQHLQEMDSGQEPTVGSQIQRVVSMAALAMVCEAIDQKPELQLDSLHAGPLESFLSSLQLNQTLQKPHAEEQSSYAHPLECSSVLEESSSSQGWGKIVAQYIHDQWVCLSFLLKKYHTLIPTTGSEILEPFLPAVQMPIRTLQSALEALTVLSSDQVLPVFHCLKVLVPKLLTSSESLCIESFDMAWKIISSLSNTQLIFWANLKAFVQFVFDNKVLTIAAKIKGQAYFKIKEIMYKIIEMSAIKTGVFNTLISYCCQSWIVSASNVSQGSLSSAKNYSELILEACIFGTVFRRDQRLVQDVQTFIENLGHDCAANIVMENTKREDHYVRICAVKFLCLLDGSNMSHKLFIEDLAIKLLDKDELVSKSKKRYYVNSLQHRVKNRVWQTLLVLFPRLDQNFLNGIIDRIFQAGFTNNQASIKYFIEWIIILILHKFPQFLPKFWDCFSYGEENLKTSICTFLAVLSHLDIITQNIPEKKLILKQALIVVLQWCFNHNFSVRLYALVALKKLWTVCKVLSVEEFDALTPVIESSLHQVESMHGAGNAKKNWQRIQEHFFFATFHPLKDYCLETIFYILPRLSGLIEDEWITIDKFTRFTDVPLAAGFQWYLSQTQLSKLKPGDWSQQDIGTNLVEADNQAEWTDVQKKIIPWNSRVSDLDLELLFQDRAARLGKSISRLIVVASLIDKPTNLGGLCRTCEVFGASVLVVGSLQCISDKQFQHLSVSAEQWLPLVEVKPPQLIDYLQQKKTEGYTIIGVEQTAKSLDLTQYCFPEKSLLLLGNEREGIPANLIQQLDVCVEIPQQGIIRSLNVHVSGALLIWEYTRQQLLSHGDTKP
UniProt Q8N1S5, sequence (Q8N1S5 whole entry, looked up): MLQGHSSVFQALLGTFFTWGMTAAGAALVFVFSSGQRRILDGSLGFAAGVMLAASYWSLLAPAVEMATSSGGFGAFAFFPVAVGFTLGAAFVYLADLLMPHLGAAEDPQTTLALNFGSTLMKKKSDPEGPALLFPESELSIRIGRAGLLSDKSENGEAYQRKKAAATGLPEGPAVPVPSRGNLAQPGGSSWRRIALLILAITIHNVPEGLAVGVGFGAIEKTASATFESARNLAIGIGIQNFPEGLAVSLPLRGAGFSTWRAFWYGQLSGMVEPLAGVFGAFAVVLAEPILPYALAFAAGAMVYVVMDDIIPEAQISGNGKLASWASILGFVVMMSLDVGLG
UniProt Q9HBM1, sequence (Q9HBM1 whole entry, looked up): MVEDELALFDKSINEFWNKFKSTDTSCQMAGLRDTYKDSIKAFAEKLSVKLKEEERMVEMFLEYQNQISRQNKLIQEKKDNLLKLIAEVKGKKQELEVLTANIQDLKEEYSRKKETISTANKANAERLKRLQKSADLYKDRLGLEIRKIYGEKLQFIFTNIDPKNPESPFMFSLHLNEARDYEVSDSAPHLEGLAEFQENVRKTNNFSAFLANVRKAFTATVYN
UniProt B2RUZ4, sequence (B2RUZ4 whole entry, looked up): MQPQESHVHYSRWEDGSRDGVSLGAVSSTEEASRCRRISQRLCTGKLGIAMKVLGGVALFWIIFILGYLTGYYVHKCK

Compound in one experiment: CC1=C(C2=C(C=C1)C(=O)C3=CC=CC=C3N2CCCN)C
The experiment can be described thus: log2 fold change, soluble protein after heating vs DMSO (PISA); higher = thermal stabilisation; K562 lysate, 10 uM; active = over 0.2 and 3.5 SD of the protein, either way, in both replicates (recomputed). In short, it runs like this:
(§1)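 To prepare the extract, K562 pellets were dounce-homogenised in PBS pH 7.4 with 1 mM MgCl2, giving crude material at 1 mg/mL protein. This was treated with 10 μM compound for 30 min, then heated in aliquots for 3 min over 48°C-58°C before pooling and addition of NP-40 to 0.5% at 4°C. Centrifugation at 21,000xg for 90 min left soluble protein in the supernatant, which TMTpro 16plex LC-MS/MS quantified with equalised channel sums. Results are log-two fold changes in thermal stability compared with solvent controls, from duplicates.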
On to SOX5 (UniProt P35711), for which the log2 fold change is 0.053 (inactive).
SYK (UniProt P43405): the log2 fold change was -0.114 (inactive).
For SUZ12 (UniProt Q15022), the log2 fold change is -0.09 (inactive).
On the same count and under the same terms, the value for SRGN (UniProt P10124) was -0.079 (inactive).

Compound in another experiment: CC1=C(C=C(C=C1)NC(=O)C2=CC(=CC=C2)C(C)(C)C#N)NC3=CC4=C(C=C3)N=CN(C4=O)C
The experiment is described as above. In a few lines:
as §1
Turning to SORBS3 (UniProt O60504), the log2 fold change is 0.046 (inactive).
SF3B6 (UniProt Q9Y3B4): the log2 fold change is 0.002 (inactive).
Regarding TAF1B (UniProt Q53T94), the log2 fold change is 0.032 (inactive).
The same measure, in the same setting: the value for SH3GL1 (UniProt Q99961) was 0.025 (inactive); that for SLC25A38 (UniProt Q96DW6) was 0.002 (inactive).
The same measure, in the same setting: the value for SLC30A6 isoform 2 (UniProt Q6NXT4) was -0.022 (inactive).
For the target SMYD3 (UniProt Q9H7B4), the log2 fold change was 0.038 (inactive).
On to SIX5 (UniProt Q8N196), for which the log2 fold change was 0.017 (inactive).
Same read-out and setting: the same measure for SSBP3 (UniProt Q9BWW4): -0.018 (inactive); for SNRPD2 (UniProt P62316): 0.01 (inactive).
Regarding SNUPN (UniProt O95149), the log2 fold change was 0.001 (inactive).
As to SLC39A11 (UniProt Q8N1S5), the log2 fold change was -0.074 (inactive).
STN1 (UniProt Q9H668): the log2 fold change was -0.016 (inactive).
The same measure, in the same setting: the value for SRSF9 (UniProt Q13242) was 0.047 (inactive); that for SMIM12 (UniProt Q96EX1) was 0.038 (inactive); that for STMN3 (UniProt Q9NZ72) was 0.012 (inactive).
On the same count and under the same terms, the value for SLC25A44 (UniProt Q96H78) was 0.038 (inactive).
Same read-out and setting: the value for SYNE2 isoform 2 (UniProt Q8WXH0) was 0.04 (inactive).
On to STK3 isoform 2 (UniProt Q13188), for which the log2 fold change was -0.025 (inactive).
Still for that read-out and setting: the same measure for SPPL2A (UniProt Q8TCT8): 0.138 (inactive); for SURF2 (UniProt Q15527): 0.026 (inactive).
With SPC25 (UniProt Q9HBM1), the log2 fold change was 0.016 (inactive).
The same measure, in the same setting: the same measure for SH3BP2 isoform 4 (UniProt P78314): 0.03 (inactive); for SMC1B isoform 3 (UniProt Q8NDV3): 0.021 (inactive).
Same read-out and setting: the value for TARBP1 (UniProt Q13395) was 0.002 (inactive).
Regarding SRRT (UniProt Q9BXP5), the log2 fold change is -0.008 (inactive).
Regarding SMIM1 (UniProt B2RUZ4), the log2 fold change is -0.042 (inactive).
For the target SOX5 (UniProt P35711), the log2 fold change was 0.036 (inactive).
Still for that read-out and setting: the value for SYK (UniProt P43405) was -0.001 (inactive); that for SUZ12 (UniProt Q15022) was 0.289 (active).
Same read-out and setting: the value for SRGN (UniProt P10124) was 0.104 (inactive).

Compound in the next experiment: CC1=C(C=C(C=C1)NC(=O)C2=CC(=CC=C2)N(C)C)NC(=O)C3=CC=C(C=C3)O
Described as above. In a few lines: as §1
For SORBS3 (UniProt O60504), the log2 fold change was -0.05 (inactive).
Turning to SF3B6 (UniProt Q9Y3B4), the log2 fold change was 0.024 (inactive).
Consider TAF1B (UniProt Q53T94), for which the log2 fold change was 0.006 (inactive).
Turning to SH3GL1 (UniProt Q99961), the log2 fold change is 0.006 (inactive).
Consider SLC25A38 (UniProt Q96DW6), for which the log2 fold change is 0.115 (inactive).
Regarding SLC30A6 isoform 2 (UniProt Q6NXT4), the log2 fold change was 0.053 (inactive).
For the target SMYD3 (UniProt Q9H7B4), the log2 fold change is 0.036 (inactive).
Take SIX5 (UniProt Q8N196): the log2 fold change is 0.13 (inactive).
Same read-out and setting: the same measure for SSBP3 (UniProt Q9BWW4): 0 (inactive); for SNRPD2 (UniProt P62316): 0.015 (inactive); for SNUPN (UniProt O95149): -0.036 (inactive).
Still for that read-out and setting: the value for SLC39A11 (UniProt Q8N1S5) was -0.089 (inactive).
For STN1 (UniProt Q9H668), the log2 fold change is 0.051 (inactive).
Still for that read-out and setting: the value for SRSF9 (UniProt Q13242) was -0.028 (inactive); that for SMIM12 (UniProt Q96EX1) was -0.064 (inactive); that for SZT2 (UniProt Q5T011) was -0.134 (inactive).
Turning to STMN3 (UniProt Q9NZ72), the log2 fold change was -0.011 (inactive).
Turning to SLC25A44 (UniProt Q96H78), the log2 fold change was -0.118 (inactive).
With SYNE2 isoform 2 (UniProt Q8WXH0), the log2 fold change is -0.005 (inactive).
For the target STK3 isoform 2 (UniProt Q13188), the log2 fold change was 0.016 (inactive).
With SPPL2A (UniProt Q8TCT8), the log2 fold change is 0.091 (inactive).
SURF2 (UniProt Q15527): the log2 fold change was 0.031 (inactive).
Still for that read-out and setting: the value for SPC25 (UniProt Q9HBM1) was 0.002 (inactive); that for SH3BP2 isoform 4 (UniProt P78314) was -0.126 (inactive).
As for SMC1B isoform 3 (UniProt Q8NDV3), the log2 fold change is 0.026 (inactive).
On to TARBP1 (UniProt Q13395), for which the log2 fold change was 0.035 (inactive).
As for SSX5 isoform 2 (UniProt O60225), the log2 fold change is -0.018 (inactive).
As to SRRT (UniProt Q9BXP5), the log2 fold change was 0.043 (inactive).
Turning to SMIM1 (UniProt B2RUZ4), the log2 fold change is -0.021 (inactive).
On the same count and under the same terms, the value for SOX5 (UniProt P35711) was 0.088 (inactive); that for SYK (UniProt P43405) was 0.027 (inactive); that for SUZ12 (UniProt Q15022) was 0.048 (inactive).
Consider SRGN (UniProt P10124), for which the log2 fold change was -0.064 (inactive).

Compound in a further experiment: CC1=CC=C(C=C1)SC2=C3C=C(SC3=CN=C2)C(=O)N
Described as above. In a few lines: as §1
In the case of SORBS3 (UniProt O60504), the log2 fold change is -0.114 (inactive).
On to SF3B6 (UniProt Q9Y3B4), for which the log2 fold change is -0.007 (inactive).
Same read-out and setting: the same measure for TAF1B (UniProt Q53T94): 0.138 (inactive); for SH3GL1 (UniProt Q99961): -0.012 (inactive).
As to SLC25A38 (UniProt Q96DW6), the log2 fold change is 0.04 (inactive).
Regarding SLC30A6 isoform 2 (UniProt Q6NXT4), the log2 fold change is 0.011 (inactive).
SMYD3 (UniProt Q9H7B4): the log2 fold change was -0.027 (inactive).
As to SIX5 (UniProt Q8N196), the log2 fold change was 0.021 (inactive).
Same read-out and setting: the same measure for SSBP3 (UniProt Q9BWW4): 0.054 (inactive).
SNRPD2 (UniProt P62316): the log2 fold change is -0.005 (inactive).
In the case of SNUPN (UniProt O95149), the log2 fold change is 0.027 (inactive).
On the same count and under the same terms, the value for SLC39A11 (UniProt Q8N1S5) was 0.001 (inactive).
On to STN1 (UniProt Q9H668), for which the log2 fold change was 0.035 (inactive).
Take SRSF9 (UniProt Q13242): the log2 fold change is -0.007 (inactive).
SMIM12 (UniProt Q96EX1): the log2 fold change is -0.011 (inactive).
Consider SZT2 (UniProt Q5T011), for which the log2 fold change is 0.105 (inactive).
Still for that read-out and setting: the same measure for STMN3 (UniProt Q9NZ72): 0.009 (inactive).
Take SLC25A44 (UniProt Q96H78): the log2 fold change is 0.002 (inactive).
For SYNE2 isoform 2 (UniProt Q8WXH0), the log2 fold change was 0.006 (inactive).
For the target STK3 isoform 2 (UniProt Q13188), the log2 fold change is -0.073 (inactive).
Take SPPL2A (UniProt Q8TCT8): the log2 fold change is -0.008 (inactive).
Same read-out and setting: the same measure for SURF2 (UniProt Q15527): -0.02 (inactive); for SPC25 (UniProt Q9HBM1): 0.006 (inactive).
With SH3BP2 isoform 4 (UniProt P78314), the log2 fold change is 0.073 (inactive).
The same measure, in the same setting: the same measure for SMC1B isoform 3 (UniProt Q8NDV3): -0.005 (inactive).
On the same count and under the same terms, the same measure for TARBP1 (UniProt Q13395): -0.036 (inactive); for SSX5 isoform 2 (UniProt O60225): -0.003 (inactive).
As for SRRT (UniProt Q9BXP5), the log2 fold change was -0.001 (inactive).
On the same count and under the same terms, the same measure for SMIM1 (UniProt B2RUZ4): 0.058 (inactive); for SOX5 (UniProt P35711): -0.105 (inactive); for SYK (UniProt P43405): -0.065 (inactive).
On the same count and under the same terms, the value for SUZ12 (UniProt Q15022) was -0.01 (inactive).
On to SRGN (UniProt P10124), for which the log2 fold change is -0.064 (inactive).
